Measured values taken from the supplement of paper PMC5641865, “A screen for kinase inhibitors identifies antimicrobial imidazopyridine aminofurazans as specific inhibitors of the Listeria monocytogenes PASTA kinase PrkA” (The Journal of Biological Chemistry, 2017).
Several values for one entry are separate records, joined by “and”; a condition that tells them apart may be missing. Identical values can stand only once. ± gives the standard deviation of the averaged measurements.

The compounds below were run on Listeria monocytogenes 10403S (assay: growth inhibition relative to ceftriaxone-alone control; higher = stronger potentiation of ceftriaxone growth inhibition). Details: 10 µM; ceftriaxone 1 ug/ml; 12 h.
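Further: End-point A600 read in BHI broth at 37 °C with 2% DMSO, inhibition computed as (1 − OD with compound plus ceftriaxone ÷ OD with ceftriaxone only) × 100.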

`O=C(Nc1n[nH]c2cc(-c3ccccc3)ccc12)C1CC1` was tested. Which growth inhibition did it give?
Its growth inhibition is 4.09 ± 0.32%.

With `CNC(=O)c1cncc(/C=C/c2c(Cl)cccc2Cl)c1` as the compound, how does the growth inhibition read?
The growth inhibition was -4.82 ± 4.5%.

Which growth inhibition does the source give for `CCn1c(-c2nonc2N)nc2ccc(F)cc21` here?
Its growth inhibition is -0.804 ± 2.6%.

How did the growth inhibition turn out when `CN1CCC(n2cnc(-c3ccc(F)cc3)c2-c2ccnc(Nc3ccccc3)n2)CC1` was run?
Its growth inhibition is -8.92 ± 3.6%.

For `Fc1ccc(-c2nc3n(c2-c2ccncc2)CCS3)cc1`, which growth inhibition is on record?
Its growth inhibition is -8.85 ± 15%.

How did the growth inhibition turn out when `NS(=O)(=O)c1ccc(N/N=C2\C(=O)Nc3ccc(Cl)cc32)cc1` was run?
Its growth inhibition is -12.5 ± 11%.

How did the growth inhibition turn out when `CS(=O)(=O)N1CCN(Cc2cc3nc(-c4cccc5[nH]ncc45)nc(N4CCOCC4)c3s2)CC1` was run?
Its growth inhibition is 25.2 ± 21%.

For `CN1CCN(C2CCN(C(=O)Nc3cc(Oc4ccc(NC(=O)C5(C(=O)Nc6ccc(F)cc6)CC5)c(F)c4)ccn3)CC2)CC1` [Golvatinib (E7050)], which growth inhibition is on record?
The growth inhibition was 48.7 ± 37%.

`COc1cc2/c(=N/c3ccc(Br)cc3F)nc[nH]c2cc1OCC1CCN(C)CC1` [Vandetanib (Zactima)] was tested. Which growth inhibition did it give?
Its growth inhibition is 24.2 ± 29%.

How did the growth inhibition turn out when `O=C(Nc1n[nH]c2nc(-c3ccco3)ccc12)C1CC1` was run?
The growth inhibition was 0.454 ± 0.64%.

`Cc1ccc(-c2cc3c(NC(=O)C4CC4)ncnc3o2)cc1` was tested. Which growth inhibition did it give?
The growth inhibition was -3.41 ± 5.3%.

With `O=c1c(O)c(-c2ccc(O)c(O)c2)oc2cc(O)cc(O)c12` [Quercetin (Sophoretin)] as the compound, how does the growth inhibition read?
Its growth inhibition is 20.4 ± 13%.

How did the growth inhibition turn out when `NC(=O)Nc1sc(-c2ccc(F)cc2)cc1C(N)=O` was run?
The growth inhibition was 40.9 ± 15%.

Which growth inhibition does the source give for `CCc1cccc(NC(=O)Nc2ccc(Oc3ccc4nc(NC(=O)OC)[nH]c4c3)cc2)c1` here?
Its growth inhibition is 9.75 ± 3.1%.

For `O=C(O)[C@]1(Cc2cccc(Nc3nccs3)n2)CC[C@@H](Oc2cccc(Cl)c2F)CC1`, which growth inhibition is on record?
Its growth inhibition is 89.4 ± 3%.

Which growth inhibition does the source give for `O=C1NC(=O)/C(=C/c2ccc3nccc(-c4ccncc4)c3c2)S1` here?
Its growth inhibition is 19.4 ± 3.5%.

How did the growth inhibition turn out when `CC(C)(C)c1cc(NC(=O)Nc2ccc(-c3cn4c(n3)sc3cc(OCCN5CCOCC5)ccc34)cc2)no1` [Quizartinib (AC220)] was run?
Its growth inhibition is 35.5 ± 10%.

Which growth inhibition does the source give for `COc1cc(/C=N/Nc2ncnc3[nH]ncc23)ccc1O` here?
The growth inhibition was 6.52 ± 10%.

How did the growth inhibition turn out when `COc1cc(Nc2ncc(-c3ccccc3)o2)cc(OC)c1` was run?
Its growth inhibition is 17 ± 3.9%.

How did the growth inhibition turn out when `Clc1ccc(-c2nn3ncccc3c2-c2ccnc(Nc3ccccc3)n2)cc1` was run?
The growth inhibition was -7.12 ± 3.8%.

Which growth inhibition does the source give for `C#Cc1cccc(Nc2ncnc3cc(OCCOC)c(OCCO)cc23)c1` here?
Its growth inhibition is 19.2% and 5.86%.

How did the growth inhibition turn out when `CCS(=O)(=O)c1ccc(OC)c(Nc2ncc(-c3cccc(OC)c3)o2)c1` was run?
Its growth inhibition is -9.19 ± 17%.

`CCS(=O)(=O)c1ccc(OC)c(Nc2ncc(-c3cccc(C(C)=O)c3)o2)c1` was tested. Which growth inhibition did it give?
Its growth inhibition is 7.79 ± 2.2%.

With `CC1=C(C(=O)Nc2ccc3[nH]ncc3c2)C(c2ccc(Cl)c(Cl)c2)CC(=O)N1` (stereo not drawn) as the compound, how does the growth inhibition read?
The growth inhibition was -13 ± 9.9%.

With `O=S(=O)(CCOCc1ccc(-c2ccc3ncnc(Nc4ccc(OCc5cccc(F)c5)c(Cl)c4)c3c2)o1)c1ccccc1` as the compound, how does the growth inhibition read?
The growth inhibition was -11.6 ± 11%.

How did the growth inhibition turn out when `CO[C@@H](C(=O)N1Cc2[nH]nc(NC(=O)c3ccc(N4CCN(C)CC4)cc3)c2C1)c1ccccc1` was run?
Its growth inhibition is 45.2 ± 16%.

With `CC1=C(C(=O)Nc2cc(Cl)c3[nH]ncc3c2)C(c2ccc(C(F)(F)F)cc2)CC(=O)N1` (stereo not drawn) as the compound, how does the growth inhibition read?
The growth inhibition was -4.67 ± 5.5%.

For `COc1cc2ncnc(Nc3cccc(Cl)c3)c2cc1OC` [AG-1478 (Tyrphostin AG-1478)], which growth inhibition is on record?
The growth inhibition was 31.5 ± 11%.

How did the growth inhibition turn out when `Cn1c(-c2nonc2N)nc2cnccc21` was run?
Its growth inhibition is -5.76 ± 4.5%.

With `OCCn1cc(-c2cnc3nnn(Cc4ccc5ncccc5c4)c3n2)cn1` as the compound, how does the growth inhibition read?
The growth inhibition was 22.9 ± 24%.

With `CS(=O)(=O)Nc1ccc(-c2ccc3c(NC(=O)C4CC4)n[nH]c3c2)cc1` as the compound, how does the growth inhibition read?
The growth inhibition was 38.6 ± 43%.

`O=C1Nc2ccccc2/C1=C/Nc1ccc2[nH]c(=O)[nH]c2c1` was tested. Which growth inhibition did it give?
The growth inhibition was 7.54 ± 1.1%.

How did the growth inhibition turn out when `COc1cc2ncnc(Nc3ccc(F)c(Cl)c3)c2cc1NC(=O)/C=C/CN1CCCCC1` was run?
The growth inhibition was 60 ± 55%.

For `COc1c(C(N)=O)cc(-c2ccc(Cl)cc2)cc1-c1ccc(S(N)(=O)=O)cc1`, which growth inhibition is on record?
Its growth inhibition is 1.37 ± 1.2%.

With `Cc1[nH]c(/C=C2\C(=O)Nc3ccc(S(=O)(=O)Cc4c(Cl)cccc4Cl)cc32)c(C)c1C(=O)N1CCC[C@@H]1CN1CCCC1` as the compound, how does the growth inhibition read?
The growth inhibition was 78 ± 5.2%.

How did the growth inhibition turn out when `CN(C)Cc1cccc(N=C(c2ccccc2)c2c(O)[nH]c3cc(C(=O)N(C)C)ccc23)c1` was run?
The growth inhibition was 26.5 ± 1.6%.

Which growth inhibition does the source give for `COc1cccc(-n2ncc3c(N/N=C/c4cccc(F)c4)ncnc32)c1` here?
Its growth inhibition is 6.27 ± 6.8%.

For `COc1cc2c(Nc3ccc(NC(=O)c4ccccc4)cc3)ncnc2cc1OCCCN1CCOCC1`, which growth inhibition is on record?
The growth inhibition was 24.9 ± 20%.
